The nature of assay [1]: Nuclear factor erythroid 2-related factor 2/antioxidant responsive element (Nrf2/ARE) small molecule agonists: luciferase reporter gene qHTS assay in human keratinocytes (AID 1919969). Note: nearly all actives have a fitted effect of over 35% in size. For orientation: A reporter such as luciferase makes a cellular process visible.
In assay [2] the target is KiSS-1 receptor (Homo sapiens) (UniProt Q969F8). Kind of assay: Human kisspeptin (KISS1R) small molecule agonists, calcium flux assay in KISS1R-HEK293 cells (AID 1920064; active = well fitted activation curve with a large enough effect in the repeat runs). In short, it runs like this:
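Cell line: HEK293, stable human KISS1R. Dye loading 1 h at 37 C after 18 h culture. Read: kinetic fluorescence, 480/540 nm, 3 min at 1 s intervals.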
(A change in cytosolic calcium serves as a functional read-out for many receptors and channels.)

Assay [3] can be described thus: G protein-coupled receptor (GPCR) small molecule agonists, calcium flux assay: HEK293 wild type cell line counter screen (AID 1920065). In short, it runs like this:
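Tox21 10K compounds, 15 concentrations each in triplicate, pin-transferred in DMSO onto dye-loaded cells; kinetic read at 480/540 nm for 3 min, 1 s intervals.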

Assay [4] is described as follows: p53 small molecule agonists, cell-based qHTS assay with human liver microsomes (AID 1963577). In short, it runs like this:
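p53RE-bla cells, 4,000/well, compound added after 5 h, with human liver microsomes 0.5 mg/mL and NADPH 0.5 mg/mL final; 16 h at 37 C, then LiveBLAzer 2 h RT, fluorescence.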
A general note: In qHTS, concentration-response curves come from the screen itself.

Assay [5] in a line: p53 small molecule agonists, cell-based qHTS assay with human liver microsomes: qHTS cell viability counter screen (AID 1963579). Note: nearly all actives have a fitted effect of over 45% in size. In a few lines:
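p53RE-bla cells, 4,000/well, dosed 5 hours after plating, with human liver microsomes (0.5 mg/mL final) plus NADPH (0.5 mg/mL final), 16 hours at 37 C. Viability read as CellTiter-Glo luminescence after 30 min at room temperature.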

Assay [6] can be described thus: p53 small molecule agonists, cell-based qHTS assay with rat liver microsomes: qHTS cell viability counter screen (AID 1963580). Note: nearly all actives have a fitted effect of over 45% in size. In a few lines:
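Counter screen for cytotoxicity under metabolic activation: rat liver microsomes and NADPH, 0.5 mg/mL final each, added with compounds to p53RE-bla HCT-116 cells; 16 h at 37 C, then ATP luminescence read.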

Assay [7] can be described thus: p53 small molecule agonists, cell-based qHTS assay (AID 1963582; active = well fitted activation curve with a large enough effect in the signal ratio in the repeat runs, not every such curve was filed as active; the % refers to the signal ratio). In short, it runs like this: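 16 h compound exposure (37 C) of p53 response element–bla cells, preceded by 5 h recovery at 37 C/5% CO2; read-out via LiveBLAzer B/G FRET substrate, 2 h RT, fluorescence intensity.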
Assay [8] addresses Beta-2 adrenergic receptor (Homo sapiens) (UniProt P07550). In words: Adrenergic beta2 receptor (ADRB2) small molecule antagonists, cell-based qHTS assay (AID 1963592). Note: nearly all actives have a fitted effect of over 50% in size. Note: potency is the fitted concentration of half-maximal effect. In short, it runs like this:
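Assay format: CHO-ADRB2 cells, 18-20hr seeding at 37C/5% CO2, then compound plus 1nM isoproterenol agonist mix for 0.5hr RT. Homogeneous time-resolved fluorescence cAMP detection after 1hr, expressed as 665/615 nm ratio.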

The target is the same in assay [9]. In words: Adrenergic beta2 receptor (ADRB2) small molecule agonists, cell-based qHTS assay (AID 1963593).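 Note: CHO cells stably overexpressing human ADRB2.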 In a few lines: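 CHO cells stably over-expressing ADRB2 were plated overnight at 37C, then dosed with compounds plus a stimulation mix containing 100uM IBMX and 25uM Ro-20-1724 for 0.5hr at room temperature. cAMP was measured by HTRF competition, 1hr.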
Assay [10] addresses D(2) dopamine receptor (Homo sapiens) (UniProt P14416). Kind of assay: Dopamine D2 receptor (DRD2) small molecule agonists, cell-based qHTS assay (AID 1963594). Note: nearly all actives have a fitted effect of over 35% in size. In a few lines: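 HEK293 cells stably expressing DRD2 were cultured 24 h at 37 C, then given Ro20-1724 (0.1 mM final) and compounds for 10 min at room temperature. NKH477 (200nM) was then added for 30 min. cAMP was read by HTRF.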

Assay [11] shares this target. Kind of assay: Dopamine D2 receptor (DRD2) small molecule antagonists, cell-based qHTS assay (AID 1963595; active = well fitted inhibition curve with a large enough effect in the signal ratio in the repeat runs, with a control signal flat; the % refers to the signal ratio). In a few lines:
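Antagonism was scored as restored cAMP in HEK293-DRD2 cells. These cells were stimulated with 200 nM NKH477 and 12 nM quinpirole for 30 min at room temperature, in the presence of 0.1 mM Ro20-1724.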

In assay [12] the target is Gonadotropin-releasing hormone receptor (Homo sapiens) (UniProt P30968). Kind of assay: Human gonadotropin-releasing hormone receptor (GnRHR) small molecule agonists, calcium flux assay in GnRHR-HEK293 cells (AID 1920063). Note: nearly all actives have a fitted effect of over 35% in size. In short, it runs like this:
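Compounds dissolved in DMSO are pin-transferred onto dye-loaded GnRHR-HEK293 cells, which were seeded 18 h before at 37 C/5% CO2. Calcium signal is read as fluorescence intensity at 1 s intervals for 3 min.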

Assay [13] can be described thus: p53 small molecule agonists, cell-based qHTS assay with rat liver microsomes (AID 1963578). In a few lines: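 p53RE-bla cells, 4,000/well, pre-incubated 5 h, then given compounds plus rat liver microsomes (0.5 mg/mL final) and NADPH (0.5 mg/mL final). Incubation 16 h at 37 C; beta-lactamase reporter read by LiveBLAzer fluorescence after 2 h at room temperature.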

The nature of assay [14]: p53 small molecule agonists, cell-based qHTS assay: qHTS cell viability counter screen (AID 1963581). Note: nearly all actives have a fitted effect of over 45% in size. In a few lines: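 ATP content measured by luminescence in HCT-116 p53RE-bla cells treated 16 h at 37 C, same wells as the reporter screen.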
The target of assay [15] is 5-hydroxytryptamine receptor 2A (Homo sapiens) (UniProt P28223). Kind of assay: 5-hydroxytryptamine receptor 2A (HTR2A) small molecule antagonists, cell-based qHTS assay (AID 1963586). Note: nearly all actives have a fitted effect of over 45% in size. Note: potency is the fitted concentration of half-maximal effect. In a few lines:
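CHO cells stably expressing human HTR2A were plated for 18 h at 37 C, then loaded with calcium dye for 1 h. Compounds were preincubated 5 min at room temperature before DOI (4 nM solution) was added. Kinetic fluorescence was read for 3 min.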

For assay [16] the target is unchanged. In words: 5-hydroxytryptamine receptor 2A (HTR2A) small molecule agonists, cell-based qHTS assay (AID 1963587). Note: nearly all actives have a fitted effect of over 30% in size. Note: potency is the fitted concentration of half-maximal effect. In short, it runs like this:
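HTR2A-CHO cells, plated 18 h at 37 C/5% CO2, dye-loaded 1 h at 37 C; compounds in DMSO added by pin tool (agonist mode). Intracellular calcium flux read as kinetic fluorescence on FDSS over 2 min at 1 s intervals.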

Assay [17] addresses Muscarinic acetylcholine receptor M1 (Homo sapiens) (UniProt P11229). Kind of assay: Cholinergic receptor muscarinic 1 (CHRM1) small molecule antagonists, cell-based qHTS assay (AID 1963588). Note: nearly all actives have a fitted effect of over 40% in size. Note: potency is the fitted concentration of half-maximal effect. In short, it runs like this: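 Compounds were tested at 15 concentrations in three independent runs. Dye-loaded CHRM1-CHO cells were exposed 5 min at room temperature before stimulation by acetylcholine added at 50nM. Intracellular calcium was read kinetically on FDSS for 3 min.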

Assay [18] shares this target. In words: Cholinergic receptor muscarinic 1 (CHRM1) small molecule agonists, cell-based qHTS assay (AID 1963589). Note: nearly all actives have a fitted effect of over 35% in size. In short, it runs like this: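 Homogeneous fluorescence calcium flux, agonist mode. Human M1-expressing CHO cells; compound dosed at 15 concentrations, three independent runs; signal sampled every 1 sec.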
Assay [19] is described as follows: cAMP Responsive Elements (CRE) small molecule agonists, cell-based qHTS assay (AID 1963590). In short, it runs like this: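 HEK 293T cells stably bearing CRE-bla were plated at 2,000 cells per well and rested 18 h. Compounds, positive controls or DMSO were added for 3 h at 37 C. LiveBLAzer B/G substrate was then loaded for 2 h at room temperature.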
Assay [20] is described as follows: cAMP Responsive Elements (CRE) small molecule antagonists, cell-based qHTS assay (AID 1963591; active = well fitted inhibition curve with a large enough effect in the signal ratio in the repeat runs, not every such curve was filed as active; the % refers to the signal ratio). In a few lines: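 First, CRE-bla HEK293T cells settled 18 h at 37 C. Next, compound and 0.25 uM final NKH477 were applied for 3 h. Last, LiveBLAzer B/G substrate was loaded for 2 h at room temperature.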

The text below walks through data of PubChem BioAssay (Tox21).

Values without a mark were called inactive. Records with an inconclusive call do not appear. Calls of active or inactive are those of the source. Unless noted, calls come from the whole dose curve.

D(2) dopamine receptor (Homo sapiens), sequence (P14416 whole entry, looked up): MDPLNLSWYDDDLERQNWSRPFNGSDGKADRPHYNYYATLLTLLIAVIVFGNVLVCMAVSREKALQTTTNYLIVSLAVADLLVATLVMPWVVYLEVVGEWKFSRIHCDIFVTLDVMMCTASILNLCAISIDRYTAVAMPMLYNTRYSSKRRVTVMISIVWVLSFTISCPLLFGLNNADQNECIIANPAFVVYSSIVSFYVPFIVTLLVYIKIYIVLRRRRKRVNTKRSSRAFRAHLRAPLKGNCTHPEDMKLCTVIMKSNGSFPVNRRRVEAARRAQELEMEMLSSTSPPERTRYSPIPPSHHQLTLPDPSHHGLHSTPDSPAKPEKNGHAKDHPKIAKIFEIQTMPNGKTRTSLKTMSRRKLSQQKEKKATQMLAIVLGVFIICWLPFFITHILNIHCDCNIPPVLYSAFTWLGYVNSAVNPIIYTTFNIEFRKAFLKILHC
Muscarinic acetylcholine receptor M1 (Homo sapiens), sequence (P11229 whole entry, looked up): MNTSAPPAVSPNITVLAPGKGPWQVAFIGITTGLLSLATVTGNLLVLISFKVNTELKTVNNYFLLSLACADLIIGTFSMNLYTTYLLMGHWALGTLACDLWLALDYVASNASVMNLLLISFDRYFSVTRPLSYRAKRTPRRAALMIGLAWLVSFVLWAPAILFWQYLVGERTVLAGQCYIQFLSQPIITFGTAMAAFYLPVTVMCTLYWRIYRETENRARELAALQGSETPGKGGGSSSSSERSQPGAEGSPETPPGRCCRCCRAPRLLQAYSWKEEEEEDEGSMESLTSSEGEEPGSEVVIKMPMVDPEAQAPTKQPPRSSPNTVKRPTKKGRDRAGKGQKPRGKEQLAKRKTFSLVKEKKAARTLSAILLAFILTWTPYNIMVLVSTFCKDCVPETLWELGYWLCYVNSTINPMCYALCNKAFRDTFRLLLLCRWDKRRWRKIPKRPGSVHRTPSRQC
Beta-2 adrenergic receptor (Homo sapiens), sequence (P07550 whole entry, looked up): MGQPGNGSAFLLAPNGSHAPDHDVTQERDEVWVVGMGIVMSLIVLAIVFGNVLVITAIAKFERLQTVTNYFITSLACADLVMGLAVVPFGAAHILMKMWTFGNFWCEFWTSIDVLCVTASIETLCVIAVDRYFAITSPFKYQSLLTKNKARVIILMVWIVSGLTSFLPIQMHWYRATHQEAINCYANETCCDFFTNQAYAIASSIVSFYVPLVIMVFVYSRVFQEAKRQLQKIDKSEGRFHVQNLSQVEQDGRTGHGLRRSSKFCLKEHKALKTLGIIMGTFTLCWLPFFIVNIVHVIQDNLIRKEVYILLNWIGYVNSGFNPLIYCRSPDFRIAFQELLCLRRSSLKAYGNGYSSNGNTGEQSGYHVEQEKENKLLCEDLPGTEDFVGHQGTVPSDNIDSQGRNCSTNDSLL
5-hydroxytryptamine receptor 2A (Homo sapiens), sequence (P28223 whole entry, looked up): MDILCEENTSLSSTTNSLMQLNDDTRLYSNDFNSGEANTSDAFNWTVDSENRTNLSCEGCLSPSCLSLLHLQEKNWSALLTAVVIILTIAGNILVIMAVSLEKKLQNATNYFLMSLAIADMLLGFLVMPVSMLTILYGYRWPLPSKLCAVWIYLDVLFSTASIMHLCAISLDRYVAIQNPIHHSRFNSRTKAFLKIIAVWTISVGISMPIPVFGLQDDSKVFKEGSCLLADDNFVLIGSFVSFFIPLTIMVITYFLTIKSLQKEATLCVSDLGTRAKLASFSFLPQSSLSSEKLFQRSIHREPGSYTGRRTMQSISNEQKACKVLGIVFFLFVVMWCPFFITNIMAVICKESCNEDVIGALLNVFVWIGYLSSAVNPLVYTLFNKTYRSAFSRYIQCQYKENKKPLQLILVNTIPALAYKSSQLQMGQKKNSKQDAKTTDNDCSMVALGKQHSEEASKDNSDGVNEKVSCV
KiSS-1 receptor (Homo sapiens), sequence (Q969F8 whole entry, looked up): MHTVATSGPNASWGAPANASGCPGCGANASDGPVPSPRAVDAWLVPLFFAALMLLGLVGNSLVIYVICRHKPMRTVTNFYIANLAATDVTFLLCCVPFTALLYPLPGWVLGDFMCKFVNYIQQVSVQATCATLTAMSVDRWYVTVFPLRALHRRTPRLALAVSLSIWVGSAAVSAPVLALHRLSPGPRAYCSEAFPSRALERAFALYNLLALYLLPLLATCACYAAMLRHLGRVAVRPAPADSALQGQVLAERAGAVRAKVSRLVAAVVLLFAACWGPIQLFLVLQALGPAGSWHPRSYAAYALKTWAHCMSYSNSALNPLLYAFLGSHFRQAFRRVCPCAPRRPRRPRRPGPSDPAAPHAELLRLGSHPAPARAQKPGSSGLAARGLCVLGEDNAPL
Gonadotropin-releasing hormone receptor (Homo sapiens), sequence (P30968 whole entry, looked up): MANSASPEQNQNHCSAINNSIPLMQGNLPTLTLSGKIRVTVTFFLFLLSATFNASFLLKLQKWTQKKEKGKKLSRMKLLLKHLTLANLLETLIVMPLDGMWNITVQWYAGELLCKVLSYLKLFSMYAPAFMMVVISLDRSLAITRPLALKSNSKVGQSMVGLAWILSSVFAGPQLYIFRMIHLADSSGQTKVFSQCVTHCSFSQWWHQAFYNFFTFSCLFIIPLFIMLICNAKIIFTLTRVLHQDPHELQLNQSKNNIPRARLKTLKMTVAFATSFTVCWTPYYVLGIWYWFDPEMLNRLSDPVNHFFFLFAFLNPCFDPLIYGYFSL

Take `CCC(=O)O[C@]1(C(=O)CCl)[C@@H](C)C[C@H]2[C@@H]3CCC4=CC(=O)C=C[C@]4(C)[C@@]3(F)[C@@H](O)C[C@@]21C`: the Potency entry in assay [1], in [4], in [5], in assay [6], in assay [7] and in [8] was “inactive” in each case. The Potency entry in [9], in [10] and in assay [11] was “inactive” throughout. Moreover, the result in assay [2] and in assay [3] was inactive.
For the molecule `COC[C@H](c1ccc(C(F)(F)F)cc1)N1CCN(C2(C)CCN(C(=O)c3c(C)ncnc3C)CC2)C[C@H]1C`, the Potency result in assay [12], in [4], in assay [13], in assay [5], in [6] and in [14] was “inactive” throughout. Besides, the Potency result in assay [7], in [15], in assay [16], in assay [18], in [8] and in assay [9] was “inactive” each time. The Potency entry in assay [10] and in assay [11] was “inactive” each time. The outcome in [2] and in [3] was inactive. Besides, the Potency in [17] is 5160 nM (active).
For the molecule `CN(C)CCCOc1nn(Cc2ccccc2)c2ccccc12`, the Potency entry in [12], in assay [4], in assay [13], in [5], in assay [6] and in assay [15] was “inactive” each time. Further, the Potency entry in [16], in assay [17], in assay [18], in [19] and in [11] was “inactive” throughout. Besides, the result in assay [2] and in assay [3] was inactive. Further, the Potency in assay [8] is 26600 nM (active).
As to `Cc1cc(=O)oc2cc(O)cc(O)c12`, the Potency result in assay [1], in [12], in assay [4], in assay [13], in assay [5] and in assay [6] was “inactive” throughout. For the same molecule, the Potency entry in assay [14], in [7], in [15], in [16], in assay [17] and in assay [18] was “inactive” in each case. For the same molecule, the Potency result in assay [8], in [10] and in [11] was “inactive” throughout. Moreover, the outcome in assay [3] was inactive.
For the molecule `Oc1ccc(C2CNCCc3c2cc(O)c(O)c3Cl)cc1` (centres undefined), the Potency result in [1], in assay [12], in [4], in assay [13], in assay [6] and in [7] was “inactive” each time. Besides, the Potency entry in [17], in [18], in [19], in assay [20] and in assay [11] was “inactive” each time. Further, the result in assay [2] was inactive. In addition, the figures for the Potency in assay [15] and in assay [16] were 259 nM (active) and 151 nM (active), respectively.
As for `O=C(N[C@@H](Cc1ccccc1)[C@@H](O)C(=O)N1C[C@@H](O)[C@@H](O)C1)c1cc2cc(Cl)ccc2[nH]1`, the Potency result in [12], in [4], in assay [13], in assay [5], in assay [6] and in assay [14] was “inactive” each time. Further, the Potency result in assay [7], in [15], in assay [16], in assay [17], in [18] and in [20] was “inactive” each time. Moreover, the Potency entry in assay [8], in [9], in assay [10] and in assay [11] was “inactive” each time. The result in assay [2] and in [3] was inactive.
Consider `CCN(CCC#N)c1ccc(N=Nc2ccc([N+](=O)[O-])cc2)cc1`, for which the Potency result in assay [12], in assay [4], in [13], in assay [6], in assay [14] and in assay [15] was “inactive” each time. The Potency result in assay [16], in assay [17], in assay [18], in [19], in [8] and in [10] was “inactive” each time. For the same molecule, the outcome in assay [2] and in [3] was inactive.
